In PubChem BioAssay (NCI):
This is part of a sample that, as a whole, favours compounds with a hit. Of some 83,000 tested, about 20% had one in any assay.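 Assay: single dose, 48 h. Readout: percent growth (0 = no net growth; negative = cell death). Active: <10.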 Values without a mark were called inactive. Activity calls are given as the source filed them.

Columns and labels:
Assay in all cases: NCI-60 one-dose screen, 48 h (100 = growth as untreated, 0 = no growth, -100 = all killed)
Settings in all cases: 10 µM unless noted
SR leukemia = system: SR leukemia
RPMI-8226 leukemia = system: RPMI-8226 leukemia
OVCAR-8 ovarian = system: OVCAR-8 ovarian
OVCAR-5 ovarian = system: OVCAR-5 ovarian
OVCAR-4 ovarian = system: OVCAR-4 ovarian
SK-OV-3 ovarian = system: SK-OV-3 ovarian
IGROV1 ovarian = system: IGROV1 ovarian
OVCAR-3 ovarian = system: OVCAR-3 ovarian
HS 578T breast = system: HS 578T breast
NCI/ADR-RES ovarian = system: NCI/ADR-RES ovarian
T-47D breast = system: T-47D breast
BT-549 breast = system: BT-549 breast
MDA-MB-435 melanoma = system: MDA-MB-435 melanoma
SW-620 colon = system: SW-620 colon
MCF7 breast = system: MCF7 breast
HCT-116 colon = system: HCT-116 colon
HCC-2998 colon = system: HCC-2998 colon
KM12 colon = system: KM12 colon

Compound	growth (SR leukemia)	growth (RPMI-8226 leukemia)	growth (OVCAR-8 ovarian)	growth (OVCAR-5 ovarian)	growth (OVCAR-4 ovarian)	growth (SK-OV-3 ovarian)	growth (IGROV1 ovarian)	growth (OVCAR-3 ovarian)	growth (HS 578T breast)	growth (NCI/ADR-RES ovarian)	growth (T-47D breast)	growth (BT-549 breast)	growth (MDA-MB-435 melanoma)	growth (SW-620 colon)	growth (MCF7 breast)	growth (HCT-116 colon)	growth (HCC-2998 colon)	growth (KM12 colon)
N#Cc1ccc(OC(=O)Nc2cc(Cl)cc(Cl)c2)cc1	-30.4% [100 µM] (active)	-13% [100 µM] (active)	7.55% [100 µM] (active)	9.02% [100 µM] (active)	11.4% [100 µM]	-6.95% [100 µM] (active)	18% [100 µM]	7.77% [100 µM] (active)	-11.5% [100 µM] (active)	-4.12% [100 µM] (active)	-12.2% [100 µM] (active)	-27.1% [100 µM] (active)	-9.08% [100 µM] (active)	4.92% [100 µM] (active)	-25.7% [100 µM] (active)	-62.7% [100 µM] (active)	-8.43% [100 µM] (active)	-15% [100 µM] (active)
COc1cc(N)c2ncccc2c1Cl	91.3%	83.9%	103%	90.2%	128%	105%	117%	118%	130%	112%	101%	87.5%	111%	109%	104%	95.3%	106%	117%
CCOP(=O)(OCC)/C(=C\N1C(=O)CC(=O)NC1=S)C(=O)OC	96.7%	101%	97.6%	98.7%	94.3%	104%	103%	114%	98.4%	104%	95%	116%	102%	101%	94.7%	115%	85.7%	105%
O=S(=O)(O)C(C(I)I)S(=O)(=O)O	101%	114%	101%	114%	107%	106%	114%	105%	93.7%	113%	118%	118%	104%	–	98.9%	107%	101%	103%
CC(=O)NC(CCC(=O)c1ccccc1)C(=O)O (stereo not given)	16.6%	91.4%	101%	98.3%	100%	87.5%	104%	107%	108%	106%	83.3%	76.9%	99.2%	100%	89.4%	80.2%	108%	103%
COCC(N)=O	98.3%	103%	108%	101%	120%	105%	114%	106%	103%	111%	98.4%	93.2%	105%	99.7%	102%	99%	110%	98.9%
C=C(OC(C)=O)c1ccccc1	80.7%	70.3%	101%	106%	115%	96%	113%	112%	90.7%	109%	89.5%	107%	107%	–	97.1%	98%	110%	102%
COC1CC(OC(=O)c2ccc([N+](=O)[O-])cc2)C(COC(=O)c2ccc([N+](=O)[O-])cc2)O1 (stereo not given)	85.9%	101%	91.2%	99.7%	97%	107%	126%	111%	109%	108%	104%	116%	97.7%	99.7%	91.5%	105%	112%	109%
CCCCNC(=O)c1ccc(OCC)cc1	104%	99.1%	103%	96.1%	101%	98.7%	108%	105%	101%	100%	96.1%	99.9%	103%	97.9%	88.6%	90.5%	104%	106%
